From PubChem BioAssay come the findings set out here.

Assay [1] in a line: compounds binding Alexa647 anti-His antibody – biochemical, small-molecule microarray, 635 nm fluorescence, artefact control for SMM control protein annotation, primary screen (AID 1128).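 Note: score merges feature fluorescence with signal-to-noise for each printed compound spot.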 The note with it: higher = more signal.
Assay [2] relates to Human papillomavirus type 1a E7 protein (residues 1-88). Briefly: HPV1a E7 small-molecule binders, primary screen, biochemical, small-molecule microarray, residues 1-88, 635 nm (AID 1129). The note with it: small-molecule microarray binding, fluorescence 635 nm; higher = more signal.
Assay [3] deals with Focal adhesion kinase 1 (Homo sapiens) (UniProt Q05397). The experiment in a line: PTK2 protein binding on printed compound slides – biochemical, small-molecule microarray, 635/667 nm fluorescence, BSA, DTT, primary screen (AID 1130).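 Note: composite of spot emission at 667 nm and signal to noise over triplicate slides.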 The note with it: 635 nm fluorescence, higher = more signal.
Assay [4] concerns Fibrinogen (Alexa647-labelled). Briefly: Alexa647-fibrinogen binding to printed small molecules – biochemical, small-molecule microarray, 635/667 nm fluorescence, artefact control for SMM control-protein annotation, profiling panel (AID 1131).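 Note: z-score merges 667 nm fluorescence with per-spot signal-to-noise over triplicate slides.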 The note with it: fibrinogen-A647 binding fluorescence, higher = more signal.
Assay [5] concerns the target Follistatin (Homo sapiens) (UniProt P19883). The experiment in a line: FST protein binding to printed compounds – biochemical, small-molecule microarray, 635/667 nm fluorescence, primary screen (AID 1132). To be noted: 635 nm fluorescence, higher = more signal.
The target in assay [6] is Fibroblast growth factor 2 (Homo sapiens) (UniProt P09038). Briefly: basic fibroblast growth factor binding to printed compounds – biochemical, small-molecule microarray, 635/667 nm fluorescence, primary screen (AID 1133). To be noted: FGF2, fluorescence 635/667, higher = more signal.
Assay [7] in a line: JC-1 mitochondrial potential readout, lung cancer cells – cell-based, A549, JC-1 fluorescence, basal, 24 h, 100 nL, profiling panel (AID 1138).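 Note: A549 lung adenocarcinoma cells under basal conditions with no added stimulus; test concentration not given here.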 The note with it: higher = more signal.
The subject of a further assay is Lefty1. Briefly: Lefty1 protein binding to printed compounds – biochemical, small-molecule microarray, 635/667 nm fluorescence, primary screen (AID 1139). The note with it: fluorescence 635/667, higher = more signal.
Assay [8] relates to wheat germ agglutinin (Triticum aestivum), Alexa647-labelled. Briefly: Alexa647-WGA lectin binding to printed small molecules – biochemical, small-molecule microarray, 635/667 nm fluorescence, artefact control for SMM control-protein annotation, profiling panel (AID 1140).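 Note: score merges 667 nm feature emission with signal to noise over triplicate slides.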 To be noted: WGA-A647 binding, 635 nm fluorescence, higher = more signal.
Assay [9] concerns the target Luciferin 4-monooxygenase (Photinus pyralis) (UniProt P08659). Briefly: inhibition of purified Photinus pyralis luciferase – biochemical, luminescence, purified enzyme, 2006 set, primary screen (AID 1141).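 Note: cell-free assay with purified firefly luciferase at 100 ng per well in PBS; test concentration not given here.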 The note with it: purified firefly luciferase, SteadyGlo luminescence, 30 min; higher = more signal, called active from +8 up or from −8 down.
Assay [10] deals with Wnt5a (protein binding on small-molecule microarray). The experiment in a line: small molecules binding Wnt5a protein – biophysical, small-molecule microarray, 635/667 nm fluorescence, primary screen (AID 1142).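 Note: fluorescence read at 667 nm with signal to noise per printed feature.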 The note with it: 635 nm fluorescence, higher = more signal.
Assay [11] is described as follows: ATP-based viability of Huh7 replicon cells – cell-based, CellTiter-Glo luminescence, basal, 48 h, cytotoxicity control for HCV replication inhibitor project, primary screen (AID 1143).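 Note: Huh7 hepatoma cells carrying a hepatitis C replication reporter with no stimulus; test concentration not given here.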 To be noted: higher = more signal, called active from +8 up or from −8 down. For orientation: Replicon systems follow genome replication, usually without infectious particles.
A short description of assay [12]: Pseudomonas biofilm growth suppression – PAO1 strain, BacTiter-Glo luminescence, LB-PBS, primary screen (AID 1144). The note with it: P. aeruginosa PAO1 biofilm, 12 h, higher = more signal.
The nature of assay [13]: basal CRE-LacZ reporter activity in PC12 – cell-based, unstimulated, primary screen (AID 1145). The note with it: no forskolin, luminescence, 4.5 h, higher = more signal, called active from +8 up or from −8 down.
The nature of assay [14]: forskolin-driven CRE-LacZ activity in PC12 – cell-based, CRE-LacZ reporter, forskolin-stimulated, primary screen (AID 1146).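 Note: PC12 cells with 6xCRE LacZ reporter stimulated by forskolin 10 µM; beta-galactosidase reporter signal reflecting CREB driven transcription.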 To be noted: luminescence, 4.5 h, higher = more signal, called active from +8 up or from −8 down.
For assay [15], the target named is Streptavidin (Streptomyces avidinii) (UniProt P22629). Briefly: compounds binding control protein streptavidin – biophysical, small-molecule microarray, 635/667 nm fluorescence, artefact control for SMM compound annotation, primary screen (AID 1147).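 Note: signal reflects streptavidin binding to arrayed compounds as a control protein.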 To be noted: higher = more signal.
Assay [16] is described as follows: probe aInhba binding on compound microarray – biochemical, small-molecule microarray, 635/667 nm fluorescence, primary screen (AID 1148).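 Note: score merges 667nm spot fluorescence with signal-to-noise for antibody binding to printed compounds.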 To be noted: higher = more signal.
The target of assay [17] is Torsin-1A (Homo sapiens) (UniProt O14656). Briefly: TOR1A wild-type binding on microarray – cell lysate, small-molecule microarray, lysate, 635/667 nm, primary screen (AID 1149). To be noted: COS7 hTOR1A-WT lysate, 635 nm fluorescence, higher = more signal.
Assay [18] shares this target. The experiment in a line: torsin A mutant lysate binding on microarrays – cell lysate, small-molecule microarray, COS7 lysate, 635/667 nm fluorescence, primary screen (AID 1150).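 Note: score pools 667 nm emission and signal to noise measuring lysate protein binding.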 The note with it: COS7 hTOR1A mutant lysate, 635 nm fluorescence, higher = more signal.
Assay [19] has as its system Sonic hedgehog protein (Shh). The experiment in a line: Sonic hedgehog microarray binding compounds – biochemical, small-molecule microarray, 635/667 nm fluorescence, primary screen (AID 1151).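 Note: Shh protein binding to compounds spotted on small-molecule microarray slides; score combines spot fluorescence intensity with signal-to-noise across triplicate slides.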 To be noted: 635 nm fluorescence, higher = more signal.

Activity calls are given as the source filed them. Unless noted, the rule behind the calls is not given here.

Sequence of Follistatin (Homo sapiens) (P19883 whole entry, looked up): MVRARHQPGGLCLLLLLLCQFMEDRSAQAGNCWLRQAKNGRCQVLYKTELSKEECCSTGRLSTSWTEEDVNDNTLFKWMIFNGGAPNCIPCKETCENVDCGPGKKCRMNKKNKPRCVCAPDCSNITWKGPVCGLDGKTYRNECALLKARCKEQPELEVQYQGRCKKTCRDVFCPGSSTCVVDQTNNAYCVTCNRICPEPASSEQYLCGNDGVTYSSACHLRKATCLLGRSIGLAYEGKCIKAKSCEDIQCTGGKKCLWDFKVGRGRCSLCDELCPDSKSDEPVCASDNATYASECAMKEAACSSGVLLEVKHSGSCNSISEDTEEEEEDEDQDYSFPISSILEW
Sequence of Streptavidin (Streptomyces avidinii) (P22629 whole entry, looked up): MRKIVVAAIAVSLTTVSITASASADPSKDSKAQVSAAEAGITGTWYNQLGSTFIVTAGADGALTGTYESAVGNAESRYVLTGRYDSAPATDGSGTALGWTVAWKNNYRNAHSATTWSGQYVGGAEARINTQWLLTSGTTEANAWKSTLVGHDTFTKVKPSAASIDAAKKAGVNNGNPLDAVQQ
Sequence of Focal adhesion kinase 1 (Homo sapiens) (Q05397 whole entry, looked up): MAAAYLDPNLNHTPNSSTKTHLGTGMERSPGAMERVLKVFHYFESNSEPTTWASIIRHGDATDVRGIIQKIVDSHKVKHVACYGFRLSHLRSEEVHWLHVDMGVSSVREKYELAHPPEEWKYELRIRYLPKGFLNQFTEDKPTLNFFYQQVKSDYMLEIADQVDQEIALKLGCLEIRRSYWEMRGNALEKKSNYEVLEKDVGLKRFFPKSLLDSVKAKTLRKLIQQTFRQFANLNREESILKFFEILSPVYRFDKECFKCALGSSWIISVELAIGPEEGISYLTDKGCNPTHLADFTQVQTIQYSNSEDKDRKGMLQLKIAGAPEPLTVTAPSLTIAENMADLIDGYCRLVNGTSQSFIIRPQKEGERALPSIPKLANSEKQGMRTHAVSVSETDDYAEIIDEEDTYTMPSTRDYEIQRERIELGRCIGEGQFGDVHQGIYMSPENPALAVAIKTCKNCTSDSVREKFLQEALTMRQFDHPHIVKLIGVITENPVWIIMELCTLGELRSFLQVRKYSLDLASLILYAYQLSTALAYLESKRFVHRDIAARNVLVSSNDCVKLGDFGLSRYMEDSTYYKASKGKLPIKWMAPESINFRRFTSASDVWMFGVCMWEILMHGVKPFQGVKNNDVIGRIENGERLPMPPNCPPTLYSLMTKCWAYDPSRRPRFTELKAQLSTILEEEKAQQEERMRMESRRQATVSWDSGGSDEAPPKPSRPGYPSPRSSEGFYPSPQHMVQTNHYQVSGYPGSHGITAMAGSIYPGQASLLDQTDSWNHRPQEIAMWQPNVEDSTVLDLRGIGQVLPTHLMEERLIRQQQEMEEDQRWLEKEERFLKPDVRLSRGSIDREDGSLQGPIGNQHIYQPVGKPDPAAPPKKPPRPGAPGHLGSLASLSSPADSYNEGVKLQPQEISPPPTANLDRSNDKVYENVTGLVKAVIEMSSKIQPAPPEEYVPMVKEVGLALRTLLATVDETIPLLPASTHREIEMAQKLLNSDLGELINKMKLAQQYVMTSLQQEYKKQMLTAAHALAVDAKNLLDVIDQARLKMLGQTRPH
Sequence of Torsin-1A (Homo sapiens) (O14656 whole entry, looked up): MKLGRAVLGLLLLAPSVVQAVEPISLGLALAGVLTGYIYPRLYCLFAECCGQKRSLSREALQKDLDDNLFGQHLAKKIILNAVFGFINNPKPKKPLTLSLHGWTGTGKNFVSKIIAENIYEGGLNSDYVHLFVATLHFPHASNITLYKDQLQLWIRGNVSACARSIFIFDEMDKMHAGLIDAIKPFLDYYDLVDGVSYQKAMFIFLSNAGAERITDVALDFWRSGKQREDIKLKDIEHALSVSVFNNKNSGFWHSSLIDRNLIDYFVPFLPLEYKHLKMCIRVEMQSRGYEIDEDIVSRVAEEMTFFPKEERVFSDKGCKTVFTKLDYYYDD
Sequence of Fibroblast growth factor 2 (Homo sapiens) (P09038 whole entry, looked up): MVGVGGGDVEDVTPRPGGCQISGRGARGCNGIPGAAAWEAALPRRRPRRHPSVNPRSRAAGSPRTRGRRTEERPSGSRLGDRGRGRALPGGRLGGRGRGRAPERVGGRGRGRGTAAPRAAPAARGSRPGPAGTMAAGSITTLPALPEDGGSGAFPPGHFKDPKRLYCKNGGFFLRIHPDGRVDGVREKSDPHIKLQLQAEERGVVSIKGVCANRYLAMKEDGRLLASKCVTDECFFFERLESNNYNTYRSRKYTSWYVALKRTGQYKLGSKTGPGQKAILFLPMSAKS
Sequence of Luciferin 4-monooxygenase (Photinus pyralis) (P08659 whole entry, looked up): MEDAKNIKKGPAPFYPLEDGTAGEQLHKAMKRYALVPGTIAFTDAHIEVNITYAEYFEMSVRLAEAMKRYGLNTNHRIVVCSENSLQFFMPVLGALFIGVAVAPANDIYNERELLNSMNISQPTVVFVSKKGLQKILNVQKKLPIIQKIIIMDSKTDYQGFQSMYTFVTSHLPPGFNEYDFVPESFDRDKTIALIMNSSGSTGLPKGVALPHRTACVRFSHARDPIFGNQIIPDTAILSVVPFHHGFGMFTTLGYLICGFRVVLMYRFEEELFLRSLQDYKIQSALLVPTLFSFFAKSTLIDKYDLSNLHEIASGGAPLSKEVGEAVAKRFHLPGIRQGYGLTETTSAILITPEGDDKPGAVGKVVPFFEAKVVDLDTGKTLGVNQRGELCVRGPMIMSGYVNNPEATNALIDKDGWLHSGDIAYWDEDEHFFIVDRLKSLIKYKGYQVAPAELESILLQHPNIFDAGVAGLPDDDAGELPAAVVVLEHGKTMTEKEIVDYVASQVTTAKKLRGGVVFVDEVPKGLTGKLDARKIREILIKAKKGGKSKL

On to `COc1ccc([C@H]2C[C@H]3C(Br)=C[C@]2(OC)C(=O)[C@]32CO2)cc1`, for which the composite z-score in assay [1] was 1.2; in [2], 0.0022; in assay [3] it was -0.458; in assay [4], -0.278; in [5], 0.276; in assay [6] it was 1.2. Also, the composite z-score in the assay with Lefty1 is -0.1; in assay [8] it was -0.06; in assay [10], -0.225; in [15], -0.0817; in [16], -0.128; in the assay with Torsin-1A (Homo sapiens) [17], 0.806. For the same molecule, the composite z-score was -0.278 in the assay with Torsin-1A (Homo sapiens) [18] and -0.038 in [19]. The z-score is -1.02 in assay [7]; 0.909 (inactive) in assay [9]; 0.147 (inactive) in assay [11]; -0.64 (inactive) in assay [12]; 0.586 (inactive) in [13]; 2.58 (inactive) in assay [14].

For `CC(C)[Si](OCC[C@H]1O[C@]2(C(=O)N(Cc3ccccc3)c3ccccc32)[C@@H](C)[C@@H]1[Si](C)(C)O)(C(C)C)C(C)C`, the composite z-score in assay [1] was -0.197; in [2], -0.694; in assay [3], 0.104; in [4], 0.618; in assay [5] it was 0.122; in assay [6], -0.206. In addition, the composite z-score in the assay with Lefty1 is 0.218; in assay [8] it was 0.128; in assay [10] it was 0.0427; in [15], -0.0546; in assay [16], -0.171; with Torsin-1A (Homo sapiens) [17] it was 0.399. Further, the results for the composite z-score (with Torsin-1A (Homo sapiens) [18]; in [19]) were -0.131 and 0.255, respectively. The z-score was -0.761 in [7]; -0.183 (inactive) in [9]; -0.555 (inactive) in assay [11]; 0.735 (inactive) in assay [12]; 0.223 (inactive) in assay [13]; -0.242 (inactive) in [14].

For `C=C(CCCC)/C(=C/C[C@@H](OC(=O)c1ccncc1)c1cccc(OCCO)c1)c1cc(C(=O)OC)ccc1OC`, the composite z-score in [1] came out at 0.541; in assay [2] it was 1.17; in assay [3], 0.0708; in assay [4], 0.939; in assay [5], 1.12; in assay [6] it was 0.627. Besides, the composite z-score in the assay on Lefty1 stood at 0.959; in [8], 1.09; in [10], 0.153; in [15], 0.788; in [16], 0.0852; with Torsin-1A (Homo sapiens) [17] it was 1.13. For the same molecule, the composite z-score with Torsin-1A (Homo sapiens) [18] worked out at 0.76; in assay [19], 1.47. In addition, the z-score in assay [7] was 4.97; in assay [9], -2.22 (inactive); in assay [11], -1.36 (inactive); in assay [12], -1.04 (inactive); in assay [13] it was 13.4 (active); in assay [14] it was -1.47 (inactive).

Turning to `CO[C@H]1COC(=O)[C@H](C)NC(=O)CC=C[C@@H](C)[C@H](NS(=O)(=O)c2ccc(C)cc2)COC(=O)CC=C[C@@H]1C`, the composite z-score is -0.0701 in assay [1]; -0.64 in assay [2]; -0.522 in assay [3]; -1.3 in assay [4]; 1.28 in [5]; 0.708 in assay [6]. In addition, the composite z-score is 1.35 with Lefty1; -0.955 in assay [8]; -0.0879 in assay [10]; -0.052 in [15]; -0.123 in assay [16]; 0.961 with Torsin-1A (Homo sapiens) [17]. The composite z-score with Torsin-1A (Homo sapiens) [18] is 0.0627; in [19], 1.38. The z-score in assay [7] is 0.507; in [9], -0.217 (inactive); in [11] it was -0.831 (inactive); in [13], 0.429 (inactive); in assay [14] it was -1.27 (inactive).

For the molecule `COC(=O)c1c(CC[C@@H](CO)NC(=O)N[C@H](Cn2cc(-c3cncn3C)nn2)C(C)C)oc(C(C)=O)c1C(=O)OC`, the composite z-score in [1] is 1.15; in assay [2], 0.722; in assay [3], -0.205; in [4], -0.0397; in assay [5] it was 0.415; in assay [6] it was 1.11. For the same molecule, the composite z-score with Lefty1 was 0.999; in [8], -0.0889; in assay [10] it was 0.0781; in assay [15], 0.341; in assay [16], -0.282; in the assay with Torsin-1A (Homo sapiens) [17] it was 0.422. The values for the composite z-score (with Torsin-1A (Homo sapiens) [18]; in [19]) were 0.368 and 0.75, respectively. The z-score is -0.315 in [7]; -0.263 (inactive) in assay [9]; -3.48 (inactive) in assay [11]; 1.01 (inactive) in assay [13]; -1.4 (inactive) in assay [14].
